# Hits are enriched below; roughly 4.1% of the tested compounds scored in any of these assays.
# Peg3 prom inh-1 = inhibitors of Peg3 promoter | HeLa PEG-Prom luciferase reporter, luminescence, overnight | inhibition, % at 20 µM | actives 1.7% (n = 360,000) | AID 588405;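 active means inhibition of at least 50% at 20 µM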
# Shn3 3UTR inh = Schnurri-3 reporter inhibition in Clone20 osteoblasts | AID 588674 | inhibition, % at 12.5 µM | actives 0.52% (n = 360,000) | Clone20 osteoblast Shn3 3'UTR firefly luciferase, 24 h;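 active means mean inhibition of at least 75% with every replicate also reaching 75%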
# TWEAK Fn14 block = blocks TWEAK-Fn14 interaction in a reporter cell assay; AID 1159606; inhibition, % at 10 µM; actives 2% (n = 360,000); TWEAK-stimulated Fn14 reporter cells, luciferase luminescence, 8 h; in the data active means inhibition above about 50%
# MITF TRPM1 inh = MITF TRPM1 promoter inhibition in SK-MEL-5 cells. SK-MEL-5 TRPM1 promoter luciferase, 24 h. inhibition, % at 12.5 µM. actives 0.83% (n = 330,000). AID 488899;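 active means mean inhibition across replicates of 60% or more, whatever share of single replicates reaches that level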
# TROY signal inh = inhibitors of TROY-dependent NF-kB signaling; Q293 LMP1-TROYcd NF-kB luciferase reporter, 4 h; inhibition, % at 10 µM; actives 0.98% (n = 360,000);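 active means compounds whose plate-normalised and pattern-corrected inhibition of the luciferase reporter signal at the single screening dose is 50% or more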
# EBV LMP1 NFkB = inhibitors of Epstein-Barr LMP1-induced NF-kappaB reporter; LMP1-induced NF-kappaB luciferase reporter cells, luminescence; inhibition, % at 12.5 µM; actives 0.69% (n = 350,000); in the data active means inhibition above about 41%
# Peg3 prom inh-2 = Peg3 promoter inhibition confirmation; inhibition, % at 20 µM; AID 602417; shares compounds with Peg3 prom inh-1; HeLa PEG-Prom luciferase reporter, luminescence, overnight; actives 84% (n = 1,300);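 active means at 20 µM dose, 40% or more inhibition averaged across four replicates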
# Hits are given with their value; - = inactive; ? = inconclusive; . = not tested or not shown.
SMILES,Peg3 prom inh-1,Shn3 3UTR inh,TWEAK Fn14 block,MITF TRPM1 inh,TROY signal inh,EBV LMP1 NFkB,Peg3 prom inh-2
CN(C)NC1=CC(=[N+]2CCCC2)CC(C)(C)C1,-,-,-,-,-,-,.
CC(C(=O)Nc1ccccc1Br)c1ccc([N+](=O)[O-])cc1 (centres undefined),-,-,-,-,-,-,.
CNC(=O)NC(=O)COc1ccc2oc3c(c2c1)CCCC3,-,-,-,-,-,-,.
O=C(Cc1csc(Nc2nc(=S)[nH]c3ccccc23)n1)NCc1ccccc1Cl,50.9,-,-,-,-,-,44.4
CCN(CCN(C)C)C(=O)C1CCN(S(=O)(=O)c2c(C)noc2/C=C/c2ccccc2F)CC1,90.0,-,-,-,-,-,51.2
COc1ccc(CCN(C)C2CCCN(C(=O)CCC(F)(F)F)C2)cc1OC (centres undefined),-,-,-,-,-,-,.
COc1cc(/C=C/C(=O)N2CCN(C(=O)/C=C/c3cc(OC)c(OC)c(OC)c3)CC2)cc(OC)c1OC,-,-,-,-,-,-,.
Cc1nc(N2CCN(S(=O)(=O)c3ccccc3C#N)CC2)c2c(-c3ccccc3)csc2n1,54,-,-,-,-,-,62
COc1ccc(N(CCCN2C(=O)c3cccc4cccc(c34)C2=O)C(=O)c2cccs2)cc1,52.5,-,-,-,-,-,42.3
NS(=O)(=O)c1ccc(CCNc2nn3c(-c4ccc(F)c(Cl)c4)cnc3s2)cc1,66.5,-,56.1,.,-,.,95.1
COc1ccc(OC)c(/C=C/C(=O)N2CCCc3ccccc32)c1,-,-,-,-,-,-,.
OCCCn1c(C2CCCN2c2nc(-c3ccc(F)cc3)cs2)nc2cc(Cl)c(N3CCCCC3)cc21 (centres undefined),56,-,-,-,-,-,-
CCN(CCO)c1ccc(N=Nc2cc(C)[nH]n2)cc1,72.3,-,90.6,75.6,69.0,63.3,55.8
Cc1ccc(-c2nc3cc(N)ccc3o2)c(C)c1,-,-,-,-,-,-,.
O=C(CCCN1C(=O)/C(=C/c2cccc(Br)c2)SC1=S)Nc1cccnc1,76,-,-,-,-,-,96
Cc1cc2nc3s/c(=C/c4ccc(-c5ccccc5C(=O)O)o4)c(=O)n3c2cc1C,-,-,-,-,-,-,.
CC(C)N(C(=O)[C@H]1C[C@H](CC(=O)NCC23CC4CC(CC(C4)C2)C3)C(=O)N2CCc3c([nH]c4ccc(Cl)cc34)[C@]12C)C(C)C,62.6,-,54.4,-,-,-,42.6
COc1ccc(CCNC(=O)c2cccc(S(=O)(=O)N3CCCCCC3)c2)cc1,-,-,-,-,-,-,.
Cc1cc(C(=O)COC(=O)c2ccccc2Br)c(C)n1CC1CCCO1 (centres undefined),53.8,?,91.8,75.6,71.4,75.5,78.2
CCN(CC)S(=O)(=O)c1ccc(C(=O)NCC2CCCCC2)cc1,-,-,-,-,-,-,.
Cc1ccc(-c2cn3nc(C)c(C)nc3n2)cc1,59.5,-,-,63.8,-,63.5,45.8
O=C(CCSc1nc2ccccc2s1)N/N=C/c1c(O)ccc2ccccc12,53.8,86.7,-,-,-,-,59.1
COc1ccc(N=c2oc3ccc(OC)cc3cc2-c2nc3ccccc3[nH]2)cc1,-,-,-,-,-,-,.
CCCC(=O)NC(c1ccc(OC)cc1)c1ccc2cccnc2c1O (centres undefined),55,92,-,73,-,70,71
COc1ccccc1NC(=O)Nc1nc(C(N)CCc2ccccc2)cs1 (centres undefined),88,-,-,.,-,.,95
C/C(=N\NC(=O)c1cc(C2CC2)nc2ccccc12)c1ccc(O)cc1O,55.7,-,-,-,-,-,65.0
CC(=O)Nc1ccc(S(=O)(=O)N(Cc2cccnc2)Cc2cc3ccccc3[nH]c2=O)cc1,56,-,-,-,-,-,46
CCCCCc1c(-c2ccccc2F)ncn1CCc1ccccc1OC,.,.,-,.,-,.,.

# Source: PubChem (several laboratories)
